{"source": "PubChem BioAssay (Tox21)", "note": "Results filed as inconclusive are left out. Values without a mark were called inactive. Activity calls are given as the source filed them. Calls come from the whole dose curve; as a rule, active = well fitted inhibition curve with a large enough effect in the repeat runs; inconclusive = weak or mixed curves; inactive = no such curve, though single readings can be large or run the other way. % is set by controls: 0 for no effect and ±100 for the full control effect; potency is the fitted concentration of half-maximal effect.", "data": [{"molecular_target": "Cytochrome P450 3A4 (Homo sapiens) (UniProt P08684)", "sequence (P08684 whole entry, looked up)": "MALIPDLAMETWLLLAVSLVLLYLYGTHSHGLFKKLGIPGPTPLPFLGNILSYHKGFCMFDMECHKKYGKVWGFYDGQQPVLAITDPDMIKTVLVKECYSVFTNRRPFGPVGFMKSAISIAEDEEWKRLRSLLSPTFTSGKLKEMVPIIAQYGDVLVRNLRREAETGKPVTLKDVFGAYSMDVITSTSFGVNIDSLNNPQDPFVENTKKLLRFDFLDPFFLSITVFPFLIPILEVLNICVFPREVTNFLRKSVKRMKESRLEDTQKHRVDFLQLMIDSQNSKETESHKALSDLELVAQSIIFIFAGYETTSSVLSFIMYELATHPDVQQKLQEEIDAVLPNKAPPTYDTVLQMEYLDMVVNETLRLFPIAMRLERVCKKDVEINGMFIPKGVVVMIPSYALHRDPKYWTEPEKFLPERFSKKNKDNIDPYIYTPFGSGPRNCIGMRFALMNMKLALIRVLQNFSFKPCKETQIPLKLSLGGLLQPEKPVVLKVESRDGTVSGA", "experiment": "Cytochrome P450 Family 3 Subfamily A Member 4 (CYP3A4) small molecule antagonists: luciferase reporter qHTS assay (AID 1671201); note: nearly all actives have a fitted effect of over 50% in size", "conditions": "P450-Glo CYP3A4 enzyme, luciferin luminescence, 1 h; series mostly up to 115 µM; activity change, negative = inhibition: at the top concentration", "summary_of_the_method": "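Proluciferin-to-luciferin conversion by CYP3A4, NADPH-regenerated, 1 h RT; luminescence read as RLU. Ketoconazole as control.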", "values": [{"smiles": "CC(C(=O)O)c1ccc2c(c1)Cc1cccnc1O2", "note": "(stereo not given)", "activity change, negative = inhibition": "50.2% [at 52.9 µM]"}, {"smiles": "Nc1ccccc1Nc1ccccc1", "Potency": "31.8 µM (active)"}, {"smiles": "O=S(=O)(O)c1cc(Cl)c(Cl)cc1Cl", "activity change, negative = inhibition": "46.1%"}, {"smiles": "C=CC(=O)NC(C)(C)C", "activity change, negative = inhibition": "1.61%"}, {"smiles": "CCCCCO", "activity change, negative = inhibition": "4.8%"}, {"smiles": "Cc1ccc(Cl)c(OCC(O)CNC(C)(C)C)c1", "note": "(stereo not given)", "activity change, negative = inhibition": "5.87% [at 52.9 µM]"}, {"smiles": "CC(C)(C)c1cc(C=O)cc(C(C)(C)C)c1O", "activity change, negative = inhibition": "0.0711% [at 52.9 µM]"}, {"smiles": "CCCCCCCCCCCCCCCCCCCl", "activity change, negative = inhibition": "-1.1% [at 10.5 µM]"}, {"smiles": "CCc1ccc(C(=O)C(C)CN2CCCCC2)cc1", "note": "(stereo not given)", "activity change, negative = inhibition": "-14.5% [at 52.9 µM]"}, {"smiles": "O=C(OCCOCCOCCOC(=O)c1ccccc1)c1ccccc1", "activity change, negative = inhibition": "-3.11%"}, {"smiles": "O=C(O)CCc1nc2ccccc2[nH]1", "activity change, negative = inhibition": "-0.0704% [at 52.9 µM]"}, {"smiles": "CC(C)C/C=C(\\C=O)c1ccccc1", "Potency": "35.6 µM (active)"}, {"smiles": "c1ccc(CN(Cc2ccccc2)Cc2ccccc2)cc1", "activity change, negative = inhibition": "1.26%"}, {"smiles": "C[C@H](CN1CCCC1)C(=O)c1ccc(C(F)(F)F)cc1", "activity change, negative = inhibition": "5.62% [at 52.9 µM]"}, {"smiles": "O=C(Cl)c1ccc(F)c(Cl)c1", "activity change, negative = inhibition": "50%"}, {"smiles": "C[C@]12CCC(=O)C=C1[C@@H]1C[C@@H]1[C@H]1[C@@H]3[C@@H]4C[C@@H]4[C@@]4(CCC(=O)O4)[C@@]3(C)CC[C@@H]12", "activity change, negative = inhibition": "76.9% [at 52.9 µM]"}, {"smiles": "O=C1OC(=O)C2CC=CCC12", "note": "(stereo not given)", "activity change, negative = inhibition": "9.26%"}, {"smiles": "CC(C)Oc1ccccc1O", "activity change, negative = inhibition": "3.77%"}, {"smiles": "c1ccc(-c2ccc(-c3ccccc3)cc2)cc1", "activity change, negative = inhibition": "-14.7% [at 23.6 µM]"}, {"smiles": "COC(=O)c1cc(Cl)ccc1[N+](=O)[O-]", "activity change, negative = inhibition": "17.8%"}, {"smiles": "Cc1cc(N)n(-c2ccccc2)n1", "activity change, negative = inhibition": "-26.6%"}, {"smiles": "CC(C)=CCCC(C)C=O", "note": "(stereo not given)", "Potency": "35.6 µM (active)"}, {"smiles": "O=C(O)c1ccc2c(c1)nc(C(=O)NC1CCN(C3CC3)CC1)n2Cc1cc(-c2ccc(Cl)s2)on1", "activity change, negative = inhibition": "1.57% [at 23.6 µM]"}, {"smiles": "O=C(O)c1ccc2cc(O)ccc2c1", "activity change, negative = inhibition": "5.9%"}, {"smiles": "O=C1c2ccccc2C(=O)C1c1ccc2cc(S(=O)(=O)O)cc(S(=O)(=O)O)c2n1", "activity change, negative = inhibition": "-6.69%"}, {"smiles": "N#Cc1ccc(CC(=O)c2cccc(C(F)(F)F)c2)cc1", "activity change, negative = inhibition": "-21.4%"}, {"smiles": "CC1(COc2ccc(CC3SC(=O)NC3=O)cc2)CCCCC1", "note": "(stereo not given)", "activity change, negative = inhibition": "4.87% [at 52.9 µM]"}, {"smiles": "C[C@H]1C[C@H]2[C@@H]3CCC4=CC(=O)C=C[C@]4(C)[C@@]3(F)[C@@H](O)C[C@]2(C)[C@@]1(O)C(=O)COP(=O)(O)O", "activity change, negative = inhibition": "1.22%"}, {"smiles": "CCC(C(=O)O)c1ccc(N2Cc3ccccc3C2=O)cc1", "note": "(stereo not given)", "activity change, negative = inhibition": "3.76% [at 52.9 µM]"}, {"smiles": "O=[N+]([O-])c1ccc(Cl)cc1Cl", "activity change, negative = inhibition": "19.2%"}]}]}
